Screening results: PubChem, Sanford-Burnham Center for Chemical Genomics
In the library only some 3.1% were active in any assay of this set; here they are far more common.
CF NFkB block – inhibitors of cystic fibrosis induced NF-kB | KKLEB NF-kB-GFP reporter, PAF-induced, GFP fluorescence overnight | inhibition, % at 5 µM | 360,000 tested, 0.86% active | AID 588850;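 active = at least 50% inhibition at 5 µM, scaled per plate between neutral and stimulator controls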;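 note: PAF is a Pseudomonas aeruginosa culture filtrate used as stimulus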
HIF-2a block – blocks HIF-2a reporter activity; 786-0 RCC cells HIF-2a reporter, luciferase luminescence, overnight; inhibition, % at 18.8 µM; 360,000 tested, 0.72% active; AID 624352;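 active = inhibition of the luminescence signal of 40% or more relative to plate controls, in a single-dose primary screen at 18.75 µM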
TRAIL sens C8 – sensitizes caspase-8 expressing cells to TRAIL; AID 624354; inhibition (viability loss, TRAIL sensitization), % at 10 µM; NB7+C8 cells + TRAIL, ATPlite viability luminescence; 360,000 tested, 1% active;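 active = compounds causing at least 50% loss of cell viability in the single-dose screen, relative to plate controls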
PPC-1+TRAIL kill – PPC-1 cancer cell killing with TRAIL present; AID 1443; cell killing (% activity), % at 4 µM or 5 µM; 220,000 tested, 0.41% active; PPC-1 cells + TRAIL, ATPLite viability luminescence;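 active = cell killing above 50% in the first pass at 4 µM, then a duplicate retest at 5 µM averaging 50% or more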
Peg3 promoter – inhibitors of Peg3 promoter; inhibition, % at 20 µM; 360,000 tested, 1.7% active; HeLa PEG-Prom luciferase reporter, luminescence, overnight;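 active = inhibition of at least 50% at 20 µM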
KKLEB cytotox – counter-screen for CF NF-kB inhibitors: cytotoxicity | KKLEB CF airway cells viability, ATPlite luminescence, overnight; active compounds read low; cells stimulated with P. aeruginosa culture filtrate | AID 602141 | activity change (cytotoxicity), % at 5 µM | 360,000 tested, 0.36% active;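 active = corrected activity change at or below -50% at 5 µM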
Numbers stand for hits; ! = not active in a repeat.

Screening CCOC(=O)c1ccc(NC(=O)c2nc[nH]c2C(=O)NCCCNC(=O)c2[nH]cnc2C(=O)Nc2ccc(C(=O)OCC)cc2)cc1 returned CF NFkB block inactive, HIF-2a block inactive, TRAIL sens C8 inactive, Peg3 promoter inactive and KKLEB cytotox inactive.
`COCCNC(=O)c1ccc(-c2cn[nH]c2)c2ccoc12` gave CF NFkB block inactive, HIF-2a block inactive, TRAIL sens C8 inactive, Peg3 promoter inactive and KKLEB cytotox inactive.
Screening Cc1ccc(NC(=S)c2nc3ccccc3s2)cc1 returned CF NFkB block inactive, HIF-2a block inactive, TRAIL sens C8 44, PPC-1+TRAIL kill inactive, Peg3 promoter inactive and KKLEB cytotox inactive.
For CN(C)CCCN1c2ccccc2Sc2ccc(Cl)cc21 the results were CF NFkB block inactive, HIF-2a block inactive, TRAIL sens C8 inactive, PPC-1+TRAIL kill inactive, Peg3 promoter 75! and KKLEB cytotox inactive.
`COc1cc2c(c(OC)c1OC)-c1ccc(SC)c(=O)cc1C(NC=O)CC2` (stereo not drawn) gave CF NFkB block inactive, HIF-2a block inactive, TRAIL sens C8 inactive, Peg3 promoter inactive and KKLEB cytotox inactive.
CC1(Cc2ccc(OC(F)(F)F)cc2)C(=O)Nc2ccc(S(=O)(=O)NC3CCCCC3)cc21 (stereo not drawn) was read as CF NFkB block inactive, HIF-2a block inactive, TRAIL sens C8 64, Peg3 promoter inactive and KKLEB cytotox inactive.
`O=C(Nc1cc(S(=O)(=O)N2CCOCC2)ccc1N1CCOCC1)c1ccccc1[N+](=O)[O-]` gave CF NFkB block inactive, HIF-2a block inactive, TRAIL sens C8 inactive, Peg3 promoter inactive and KKLEB cytotox inactive.
Cc1ccc(NC(=O)CSc2nnc3c(n2)[nH]c2ccccc23)cc1 was read as CF NFkB block inactive, HIF-2a block inactive, TRAIL sens C8 inactive, Peg3 promoter inactive and KKLEB cytotox inactive.
`O=C1NC(=S)N/C1=C/c1ccc2c(c1)OCO2` gave CF NFkB block 78, HIF-2a block inactive, TRAIL sens C8 inactive, Peg3 promoter 72 and KKLEB cytotox inactive.
`Cc1ccc(C(=O)Sc2cccccc2=O)cc1` gave CF NFkB block inactive, HIF-2a block inactive, TRAIL sens C8 61, Peg3 promoter 103 and KKLEB cytotox inactive.
Screening Cc1ccc(COC(=O)c2cc([N+](=O)[O-])ccc2N2CCOCC2)cc1 returned CF NFkB block inactive, HIF-2a block inactive, TRAIL sens C8 inactive, Peg3 promoter inactive and KKLEB cytotox inactive.
`CCCCCCCCCCOC(=O)Cn1c(COc2ccccc2OC)[n+](C)c2ccccc21` gave CF NFkB block 51, HIF-2a block 42, TRAIL sens C8 inactive, Peg3 promoter 106 and KKLEB cytotox -54.
Screening CCN1CCN(CCNC(=O)c2ccc3nc(-c4cccc(C)c4)c(-c4cccc(C)c4)nc3c2)CC1 returned CF NFkB block inactive, HIF-2a block inactive, TRAIL sens C8 inactive, Peg3 promoter 91.3 and KKLEB cytotox inactive.
`CC(=O)N1CCN(C2=Nc3cccc4cccc2c34)CC1` gave CF NFkB block inactive, HIF-2a block inactive, TRAIL sens C8 inactive, PPC-1+TRAIL kill inactive, Peg3 promoter inactive and KKLEB cytotox inactive.
`COC(=O)C1=C(C(=O)OC)[C@@H]2N(C)c3ccc(OC)cc3[C@@]23C[C@@H](C(=O)OC)N(C(=O)c2ccc(Br)cc2)C3=N1` gave CF NFkB block 55, HIF-2a block inactive, TRAIL sens C8 inactive, PPC-1+TRAIL kill inactive, Peg3 promoter 79 and KKLEB cytotox inactive.
`O=C1NC(Cc2ccc(O)cc2)c2nc3ccc(F)cc3c(=O)n2-c2cc(Cl)ccc21` (stereo not drawn) gave CF NFkB block inactive, HIF-2a block inactive, TRAIL sens C8 inactive, Peg3 promoter inactive and KKLEB cytotox inactive.
Cc1ccc(S(=O)(=O)N(CC(=O)NCC2CCCO2)C2CCCCC2)cc1 (stereo not drawn) was read as CF NFkB block inactive, HIF-2a block inactive, TRAIL sens C8 inactive, Peg3 promoter inactive and KKLEB cytotox inactive.
`O=C(Nc1ccc(S(=O)(=O)Nc2ncccn2)cc1)c1ccccc1NS(=O)(=O)c1ccc(Cl)cc1` gave CF NFkB block inactive, HIF-2a block inactive, TRAIL sens C8 inactive, PPC-1+TRAIL kill inactive, Peg3 promoter inactive and KKLEB cytotox inactive.
`C#CCn1c(=NC(=O)c2cc(-c3cccs3)nc3ccccc23)sc2cc(S(N)(=O)=O)ccc21` gave CF NFkB block inactive, HIF-2a block inactive, TRAIL sens C8 inactive, PPC-1+TRAIL kill inactive, Peg3 promoter inactive and KKLEB cytotox -56.
Screening CN(Cc1ccccc1F)C(=O)COc1ccc(C(=O)c2ccccc2)cc1 returned CF NFkB block inactive, HIF-2a block inactive, TRAIL sens C8 inactive, Peg3 promoter inactive and KKLEB cytotox inactive.
Screening CCC(C)c1ccccc1N1CC(C(=O)Nc2ccc(C)c(S(=O)(=O)N3CCOCC3)c2)CC1=O (stereo not drawn) returned CF NFkB block inactive, HIF-2a block inactive, TRAIL sens C8 inactive, Peg3 promoter inactive and KKLEB cytotox inactive.
For COc1ccc2c(CC(=O)NNC(=O)c3ccc(O)cc3)coc2c1 the results were CF NFkB block inactive, HIF-2a block inactive, TRAIL sens C8 inactive, Peg3 promoter inactive and KKLEB cytotox inactive.
Screening CCC(C)[C@H]1CNC(=O)C(=O)N1CCc1cccc2ccccc12 (stereo partly drawn) returned HIF-2a block inactive and TRAIL sens C8 inactive.
Nc1ncnc2c1ncn2[C@@H]1O[C@H](C(=O)N(CCC2=CCCCC2)CC2CC2)[C@@H](O)[C@H]1O was read as CF NFkB block inactive, HIF-2a block inactive, TRAIL sens C8 inactive, Peg3 promoter inactive and KKLEB cytotox inactive.
For CCCN(CCC)C(=O)CSc1nc2ccccc2c(=O)n1CC1COc2ccccc2O1 (stereo not drawn) the results were CF NFkB block inactive, HIF-2a block inactive, TRAIL sens C8 inactive, PPC-1+TRAIL kill inactive, Peg3 promoter 51 and KKLEB cytotox inactive.
For COc1ccc(CN(C(=O)/C=C/C(=O)c2ccc(OC)cc2O)C(C(=O)NC2CCCCC2)c2ccncc2)cc1 (stereo not drawn) the results were CF NFkB block inactive, HIF-2a block inactive, TRAIL sens C8 inactive, PPC-1+TRAIL kill inactive, Peg3 promoter inactive and KKLEB cytotox inactive.
`CC(C)(C)c1cc(NCc2ccccn2)n2ncc(-c3ccc(Cl)cc3)c2n1` gave CF NFkB block inactive, HIF-2a block inactive, TRAIL sens C8 inactive, PPC-1+TRAIL kill inactive, Peg3 promoter inactive and KKLEB cytotox inactive.
`O=C(N/N=C/c1ccc(O)cc1)c1cccc(C(F)(F)F)c1` gave CF NFkB block inactive, HIF-2a block inactive, TRAIL sens C8 inactive, PPC-1+TRAIL kill inactive, Peg3 promoter inactive and KKLEB cytotox inactive.
Screening N#C/C(=C\c1ccc(N2CCOCC2)o1)c1nc2ccccc2[nH]1 returned CF NFkB block inactive, HIF-2a block inactive, TRAIL sens C8 56.9, PPC-1+TRAIL kill inactive, Peg3 promoter inactive and KKLEB cytotox inactive.
Screening COc1ccc2ccccc2c1CNC(C)c1ccccc1 (stereo not drawn) returned CF NFkB block inactive, HIF-2a block inactive, TRAIL sens C8 inactive, Peg3 promoter inactive and KKLEB cytotox inactive.
CC(C)C[C@H](N)c1nnc(SCC(=O)Nc2ccc(Br)cc2)o1 was read as CF NFkB block inactive, HIF-2a block inactive, TRAIL sens C8 inactive, Peg3 promoter inactive and KKLEB cytotox inactive.
For CCOC(=O)N1CCC(N2Cc3cccc(C(=O)Nc4cc(F)ccc4F)c3C2=O)CC1 the results were CF NFkB block inactive, HIF-2a block inactive, TRAIL sens C8 inactive, PPC-1+TRAIL kill 56, Peg3 promoter inactive and KKLEB cytotox inactive.
